hgDAF12 agonist: activates the H. glycines DAF-12 receptor ligand-binding domain | HEK293 GAL4-hgDAF12 UAS-luciferase reporter, agonist luminescence; normalized to butyrate control | activation, % at 6.8 µM | actives 1.8% (n = 370,000);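 active = activation above a cutoff set at the mean of all screened compounds plus 3 SD, cut at about 10% in these data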
hcDAF-12 act: activates DAF-12 receptor from parasite H. contortus | HEK293 hcDAF-12 lit1-tk-luc reporter, luminescence; 0% DMSO, 100% Δ7-dafachronic acid | activation, % at 6.8 µM | actives 1.4% (n = 370,000) | AID 652067;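 active = activation above the mean of all tested compounds plus 3 SD, cut at about 5.5% in these data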
DAX1 inh-1: inhibitors of human orphan nuclear receptor DAX1 (NR0B1); inhibition, % at 6.75 µM; HEK293 Gal4-DAX1 luciferase reporter, luminescence; P51843; actives 0.99% (n = 340,000);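 active = inhibition above the mean over all tested compounds plus 3 SD, cut at about 4.2% in these data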;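 note: inhibition shows as a rise in luminescence from relieved DAX1 repression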
ssDAF12 agonist: S. stercoralis DAF-12 activation, primary screen; HEK293 ssDAF-12/GRIP1 lit1-tk-luc reporter, luminescence; % of 3 µM dafachronic acid response; activation, % at 6.8 µM; actives 1% (n = 370,000);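 active = activation above the mean over all tested compounds plus 3 SD, cut at about 0.9% in these data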
DAX1 inh-2: blocks DAX1 repression of SF-1 activated StAR promoter. inhibition, % at 6.8 µM. actives 1.1% (n = 370,000). HEK293T StAR-luciferase reporter, SF-1/DAX-1 repression relief;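 active = inhibition above the mean over all tested compounds plus 3 SD, cut at about 3.6% in these data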;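 note: higher inhibition means more luminescence from relief of DAX-1 repression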
AHR act: activators of human aryl hydrocarbon receptor. actives 2.5% (n = 320,000). P35869. activation, % at 5 µM. AID 2796. AHR-responsive luciferase reporter cells, luminescence; in the data active = activation above about 47%
LXR ag: counter-screen for hcDAF-12 agonists: agonists of human LXR-beta; shares compounds with hcDAF-12 act; HEK293 Gal4-LXR tk-luc reporter, luminescence, 24 h; normalized: DMSO 0%, positive control 100%; activation, % at 6.8 µM; 3,400 tested, under 10 active; AID 743027;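 active = mean percent activation of the reporter above a cutoff set as the average over tested compounds plus their standard deviation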
Target sequence (P55055 whole entry, looked up, the tested form may be a part): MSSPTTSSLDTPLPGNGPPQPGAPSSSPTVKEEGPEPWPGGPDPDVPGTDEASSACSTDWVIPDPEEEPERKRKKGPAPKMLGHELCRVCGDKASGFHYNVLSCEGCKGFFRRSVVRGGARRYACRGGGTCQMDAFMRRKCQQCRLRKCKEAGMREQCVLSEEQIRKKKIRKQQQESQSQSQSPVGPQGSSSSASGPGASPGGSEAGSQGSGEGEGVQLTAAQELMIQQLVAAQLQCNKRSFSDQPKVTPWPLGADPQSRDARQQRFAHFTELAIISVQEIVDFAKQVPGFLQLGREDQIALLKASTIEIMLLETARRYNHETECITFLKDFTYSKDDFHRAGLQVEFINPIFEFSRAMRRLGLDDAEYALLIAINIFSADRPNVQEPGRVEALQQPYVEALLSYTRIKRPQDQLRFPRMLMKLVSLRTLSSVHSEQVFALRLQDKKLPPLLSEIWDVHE
hcDAF12 ag: hcDAF-12 agonism, confirmation assay | activation, % at 6.8 µM | actives 61% (n = 3,400) | HEK293 hcDAF-12 lit1-tk-luc reporter, luminescence; % of Δ7-dafachronic acid response | shares compounds with hcDAF-12 act | AID 743032;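 active = mean activation across triplicate tests above the threshold derived from the earlier primary screen, cut at about 5.5% in these data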
Hits are given with their value; i = inactive; nt = not tested or not shown. Shown are actives, neighbours in structure and some others; about 5.7% of the full set was active somewhere.

SMILES	hgDAF12 agonist	hcDAF-12 act	DAX1 inh-1	ssDAF12 agonist	DAX1 inh-2	AHR act	LXR ag	hcDAF12 ag
O=C(Nc1cccc2cccnc12)c1ccc2c(c1)OCCO2	i	8.7	i	i	i	i	i	5.7
Cn1c(CC(=O)Nc2ccccc2)cc2ccccc21	i	9.9	i	1.0	i	i	i	7.6
CCCNS(=O)(=O)c1cc(CN2C(=O)c3cccnc3C2=O)ccc1OC	i	i	i	i	i	i	nt	nt
CS(=O)(=O)Nc1ccccc1C(=O)Nc1cc2c(cc1C(=O)O)OCCCO2	i	i	i	i	i	i	nt	nt
O=C(Nc1cc(-c2nc3ccccc3s2)ccc1Cl)c1ccc2c(c1)OCO2	11.0	9.9	i	1.6	i	i	i	6.3
Cc1ccc(CN=C2Nc3ccccc3CS2)cc1	15	9.7	i	i	4.1	i	i	10
COc1ccccc1N1CN(S(=O)(=O)c2ccc(C)cc2)c2nc3ccccc3nc21	13	9.1	i	0.9	i	i	i	i
c1ccc2c(-c3nc4ncccc4o3)cccc2c1	i	8.3	i	i	i	i	i	5.6
COc1ccc(CN(C)C(=O)COC(=O)c2cc([N+](=O)[O-])ccc2N2CCCC2)c(OC)c1OC	i	i	i	i	i	i	nt	nt
O=C(Nc1cccnc1Cl)c1cc2ccccc2o1	12.3	9.3	4.2	2.8	i	i	i	i
COc1ccccc1N1CCN(c2ccc(N3C(=O)CCC3=O)cc2[N+](=O)[O-])CC1	i	i	i	i	i	i	nt	nt
c1ccc2c(c1)CCCN2Cc1nnc2n1CCCCC2	i	7.7	i	1.0	i	i	i	i
N=C1SCC(=O)N1c1ncc(Cc2ccc(F)cc2)s1	i	i	i	i	i	i	nt	nt
c1ccc(-n2nnc3c(N4CCOCC4)ncnc32)cc1	i	7.2	i	i	i	i	i	6.3
O=C(CSCc1ccc(Br)cc1)N1CCCC1	i	i	i	i	i	i	nt	nt
COc1ccc(-c2cc(-c3ccc(C)cc3)n[nH]2)c(O)c1	13.1	6.9	5.8	i	i	i	i	i
CCCN1C(=O)c2n[nH]c(C)c2C1c1ccc2c(c1)OCO2 (stereo not given)	i	i	nt	i	i	nt	nt	nt
COc1cccc(C(=O)NN2CC(O)=C(c3nc4ccccc4s3)C2=N)c1	i	i	i	i	i	i	nt	nt
Cn1cc(C2CC(c3ccccc3)=NN2C(=O)c2ccccc2)c2ccccc21 (stereo not given)	i	7.9	i	i	i	i	i	i
Cc1nc2ccc(S(=O)(=O)Nc3cccc(-c4nc5cccnc5s4)c3)cc2s1	i	i	i	i	i	i	nt	nt
CCc1nc2oc3ccccc3c(=O)c2c(=O)n1-c1ccc(C)cc1	11.2	11.6	nt	4.0	i	64.0	i	13.8
O=c1c2cc(Cl)ccc2[nH]c(=S)n1Cc1cccs1	i	6.7	i	i	i	i	i	i
CC(=O)Nc1ccc(NC(=O)CSc2ccc3nnc(-c4cccnc4)n3n2)cc1	i	i	i	i	i	i	nt	nt
Cc1ccc(SCC(=O)OCC(=O)N(C)CC(=O)Nc2ccccc2Cl)cc1	i	i	i	i	i	i	nt	nt
N/C(=N\OC(=O)COc1ccc(Br)cc1Cl)c1ccccn1	i	9.8	i	i	4.2	i	i	7.6
SMILES	hgDAF12 agonist	hcDAF-12 act	DAX1 inh-1	ssDAF12 agonist	DAX1 inh-2	AHR act	LXR ag	hcDAF12 ag
CCCCOC(=O)Nc1ccc(N(C)C)cc1	11.3	7.2	i	i	4.4	i	i	5.8
C(=C\c1ccco1)/c1ccc2ccccc2n1	i	7.3	nt	i	i	i	i	13.2
O=C(/C=C/Nc1cccc([N+](=O)[O-])c1)c1cccs1	13	13	i	1.8	i	i	i	14
O=C(Nc1ccccc1SC(=O)c1ccccc1)c1ccccc1	i	7.8	4.4	1.8	i	nt	i	9.9
CCc1nc2c(OCc3ccccc3C)cccn2c1N(C)C(=O)C1CC1	i	i	nt	i	i	nt	nt	nt
C/C(CC(=O)Nc1cc(C)cc(C)c1)=N\NC(=O)c1ccccn1	11	7.4	i	i	i	i	i	i
COc1cccc(NC(=O)C2CC2)c1	i	i	i	i	i	i	nt	nt
Cc1ccc(C(=O)Nc2ccccc2C(=O)NC(CC(=O)O)C(=O)O)cc1 (stereo not given)	i	7.0	i	i	i	i	i	i
O=C(Nc1ccc(N2CCCCC2)cc1)c1ccc([N+](=O)[O-])o1	i	7.2	i	i	i	i	i	i
Cc1ccc(N(CC(=O)N2CCCCCC2)S(C)(=O)=O)cc1	i	i	i	i	i	nt	nt	nt
CCOc1ncccc1-c1nc(-c2cccs2)no1	i	9.8	i	i	i	i	i	9.2
CC(C)OCCCNC(=O)Cn1ccc2cc(S(=O)(=O)N3CCCCC3)ccc21	i	i	i	i	i	i	nt	nt
c1coc(-c2nc3c4ccccc4ccn3c2Cc2ccsc2)c1	12	7.4	nt	1.6	i	nt	i	15
CCc1ccc(NS(=O)(=O)c2ccc3[nH]cc(C(=O)N4CCc5ccccc54)c(=O)c3c2)cc1	i	7.3	i	1.2	i	i	i	5.7
c1ccc(-c2nc3nonc3c3nc4ccccc4n23)cc1	i	i	i	i	i	i	nt	nt
CCCCN1CC(=O)N2[C@H](c3ccc(OC)cc3)[C@@H]3C(=O)N(CC)C(=O)[C@@H]3[C@]2(Cc2ccccc2)C1=O	i	i	i	i	i	i	nt	nt
Cc1ccc(-n2nc(C)c(C(C)(O)C(F)(F)F)c2N)cc1 (stereo not given)	i	i	i	i	i	i	nt	nt
CN1CCN(c2ccc(S(=O)(=O)N3CCOCC3)cc2NC(=O)COc2ccc(C#N)cc2)CC1	i	i	i	i	i	nt	nt	nt
O=C(CSc1ccc(S(=O)(=O)N2CCCC2)cn1)Nc1ccc([N+](=O)[O-])cc1C(F)(F)F	i	i	i	i	i	nt	nt	nt
Cc1nnc(SCC(=O)c2ccc(Cl)cc2)n(N)c1=O	i	9.6	i	i	i	i	i	i
O=C(Nc1nnc(-c2ccccc2Cl)o1)c1nc2ccccc2s1	i	8.8	i	1.2	i	i	i	i
Cc1ccc(-n2c(C(C)C)nc3oc4ccccc4c(=O)c3c2=O)cc1	11.8	11.9	6.0	2.9	i	74.6	i	12.9
CCN(CC)C(=O)Cn1cc(S(=O)(=O)CC(=O)NC2CCCCC2)c2ccccc21	i	i	i	i	i	i	nt	nt
